# Values without a mark were called inactive.
# Legend:
# Assay in all cases: log2 ratio of Biotin-Ahx-Ub-VS probe labelling (fragment/DMSO); higher = less target engagement (more negative = stronger competition), active = hit call of the paper (q ≤ 0.05, log2 ratio ≤ -1)
# Details in all cases: compound concentration: 200 uM; treatment time: 3 h
# [1] = target: T1, USP19 (UniProt O94966)
# T1 sequence (whole entry): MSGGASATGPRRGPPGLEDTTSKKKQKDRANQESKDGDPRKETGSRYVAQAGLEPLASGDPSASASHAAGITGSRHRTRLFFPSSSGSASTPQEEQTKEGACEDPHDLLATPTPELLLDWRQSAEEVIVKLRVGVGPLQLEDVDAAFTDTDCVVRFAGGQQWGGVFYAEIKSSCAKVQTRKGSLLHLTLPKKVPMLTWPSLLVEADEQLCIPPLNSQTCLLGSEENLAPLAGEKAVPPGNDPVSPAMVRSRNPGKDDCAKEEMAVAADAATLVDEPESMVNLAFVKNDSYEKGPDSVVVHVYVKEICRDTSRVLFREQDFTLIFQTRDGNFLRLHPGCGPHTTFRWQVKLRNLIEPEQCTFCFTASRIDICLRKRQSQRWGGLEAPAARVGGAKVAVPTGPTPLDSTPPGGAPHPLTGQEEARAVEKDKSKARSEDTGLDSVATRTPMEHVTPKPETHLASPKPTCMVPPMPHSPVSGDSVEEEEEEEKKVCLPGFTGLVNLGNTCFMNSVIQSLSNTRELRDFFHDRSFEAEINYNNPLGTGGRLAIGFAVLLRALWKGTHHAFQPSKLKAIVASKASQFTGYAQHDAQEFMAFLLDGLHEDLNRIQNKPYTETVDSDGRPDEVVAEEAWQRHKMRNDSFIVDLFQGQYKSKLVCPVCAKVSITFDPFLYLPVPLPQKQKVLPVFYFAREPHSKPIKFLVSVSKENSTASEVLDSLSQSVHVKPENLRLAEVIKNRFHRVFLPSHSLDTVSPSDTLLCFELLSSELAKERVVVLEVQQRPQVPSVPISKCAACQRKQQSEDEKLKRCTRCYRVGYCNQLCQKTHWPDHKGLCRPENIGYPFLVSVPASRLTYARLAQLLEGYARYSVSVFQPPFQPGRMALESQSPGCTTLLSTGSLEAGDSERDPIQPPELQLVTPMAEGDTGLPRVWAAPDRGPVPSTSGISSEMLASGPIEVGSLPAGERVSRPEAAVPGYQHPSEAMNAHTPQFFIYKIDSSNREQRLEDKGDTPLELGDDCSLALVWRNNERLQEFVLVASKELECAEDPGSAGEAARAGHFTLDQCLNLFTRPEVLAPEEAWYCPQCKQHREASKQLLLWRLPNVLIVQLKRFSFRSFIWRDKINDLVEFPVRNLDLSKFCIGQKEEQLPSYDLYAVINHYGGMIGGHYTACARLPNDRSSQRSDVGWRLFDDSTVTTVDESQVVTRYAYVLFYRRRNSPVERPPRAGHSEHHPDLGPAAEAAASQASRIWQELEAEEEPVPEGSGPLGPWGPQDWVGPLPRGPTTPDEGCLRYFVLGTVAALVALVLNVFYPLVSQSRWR
# Method in brief: (§1)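 Labelled DUBs from HEK293T lysate were NeutrAvidin-enriched, digested with LysC and trypsin, and run by diaPASEF LC-MS/MS. Before that, each 495 µg sample in Tris/CHAPS/IGEPAL buffer with protease inhibitors was treated in triplicate with fragment at 200 µM or vehicle for 3 h, then with Biotin-Ahx-Ub-VS at 0.5 µM final for 1 h. Values are average log2 ratios of fragment over vehicle by unpaired t-test, based on global-median-normalised Spectronaut label-free quantities from proteins with ≥2 unique peptides.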
# [2] = target: T2, USP22 (UniProt Q9UPT9)
# T2 sequence (whole entry): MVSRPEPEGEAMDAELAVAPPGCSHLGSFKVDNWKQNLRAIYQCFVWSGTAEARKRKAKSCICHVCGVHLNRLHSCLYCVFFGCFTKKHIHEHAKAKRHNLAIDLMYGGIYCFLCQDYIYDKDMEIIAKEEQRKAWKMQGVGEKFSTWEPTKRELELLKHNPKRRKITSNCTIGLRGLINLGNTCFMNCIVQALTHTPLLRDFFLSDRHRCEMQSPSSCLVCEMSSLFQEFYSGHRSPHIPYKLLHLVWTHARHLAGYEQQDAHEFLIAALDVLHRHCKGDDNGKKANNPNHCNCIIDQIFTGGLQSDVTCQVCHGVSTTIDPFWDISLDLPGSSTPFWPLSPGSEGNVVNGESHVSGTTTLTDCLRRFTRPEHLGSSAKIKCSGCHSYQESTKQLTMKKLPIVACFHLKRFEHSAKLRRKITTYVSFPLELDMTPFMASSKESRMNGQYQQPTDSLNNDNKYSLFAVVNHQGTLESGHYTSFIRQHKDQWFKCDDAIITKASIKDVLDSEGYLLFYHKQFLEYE
# Method in brief: as §1
# [3] = target: USP24 (UniProt Q9UPU5)
# Sequence of USP24 (Q9UPU5 whole entry): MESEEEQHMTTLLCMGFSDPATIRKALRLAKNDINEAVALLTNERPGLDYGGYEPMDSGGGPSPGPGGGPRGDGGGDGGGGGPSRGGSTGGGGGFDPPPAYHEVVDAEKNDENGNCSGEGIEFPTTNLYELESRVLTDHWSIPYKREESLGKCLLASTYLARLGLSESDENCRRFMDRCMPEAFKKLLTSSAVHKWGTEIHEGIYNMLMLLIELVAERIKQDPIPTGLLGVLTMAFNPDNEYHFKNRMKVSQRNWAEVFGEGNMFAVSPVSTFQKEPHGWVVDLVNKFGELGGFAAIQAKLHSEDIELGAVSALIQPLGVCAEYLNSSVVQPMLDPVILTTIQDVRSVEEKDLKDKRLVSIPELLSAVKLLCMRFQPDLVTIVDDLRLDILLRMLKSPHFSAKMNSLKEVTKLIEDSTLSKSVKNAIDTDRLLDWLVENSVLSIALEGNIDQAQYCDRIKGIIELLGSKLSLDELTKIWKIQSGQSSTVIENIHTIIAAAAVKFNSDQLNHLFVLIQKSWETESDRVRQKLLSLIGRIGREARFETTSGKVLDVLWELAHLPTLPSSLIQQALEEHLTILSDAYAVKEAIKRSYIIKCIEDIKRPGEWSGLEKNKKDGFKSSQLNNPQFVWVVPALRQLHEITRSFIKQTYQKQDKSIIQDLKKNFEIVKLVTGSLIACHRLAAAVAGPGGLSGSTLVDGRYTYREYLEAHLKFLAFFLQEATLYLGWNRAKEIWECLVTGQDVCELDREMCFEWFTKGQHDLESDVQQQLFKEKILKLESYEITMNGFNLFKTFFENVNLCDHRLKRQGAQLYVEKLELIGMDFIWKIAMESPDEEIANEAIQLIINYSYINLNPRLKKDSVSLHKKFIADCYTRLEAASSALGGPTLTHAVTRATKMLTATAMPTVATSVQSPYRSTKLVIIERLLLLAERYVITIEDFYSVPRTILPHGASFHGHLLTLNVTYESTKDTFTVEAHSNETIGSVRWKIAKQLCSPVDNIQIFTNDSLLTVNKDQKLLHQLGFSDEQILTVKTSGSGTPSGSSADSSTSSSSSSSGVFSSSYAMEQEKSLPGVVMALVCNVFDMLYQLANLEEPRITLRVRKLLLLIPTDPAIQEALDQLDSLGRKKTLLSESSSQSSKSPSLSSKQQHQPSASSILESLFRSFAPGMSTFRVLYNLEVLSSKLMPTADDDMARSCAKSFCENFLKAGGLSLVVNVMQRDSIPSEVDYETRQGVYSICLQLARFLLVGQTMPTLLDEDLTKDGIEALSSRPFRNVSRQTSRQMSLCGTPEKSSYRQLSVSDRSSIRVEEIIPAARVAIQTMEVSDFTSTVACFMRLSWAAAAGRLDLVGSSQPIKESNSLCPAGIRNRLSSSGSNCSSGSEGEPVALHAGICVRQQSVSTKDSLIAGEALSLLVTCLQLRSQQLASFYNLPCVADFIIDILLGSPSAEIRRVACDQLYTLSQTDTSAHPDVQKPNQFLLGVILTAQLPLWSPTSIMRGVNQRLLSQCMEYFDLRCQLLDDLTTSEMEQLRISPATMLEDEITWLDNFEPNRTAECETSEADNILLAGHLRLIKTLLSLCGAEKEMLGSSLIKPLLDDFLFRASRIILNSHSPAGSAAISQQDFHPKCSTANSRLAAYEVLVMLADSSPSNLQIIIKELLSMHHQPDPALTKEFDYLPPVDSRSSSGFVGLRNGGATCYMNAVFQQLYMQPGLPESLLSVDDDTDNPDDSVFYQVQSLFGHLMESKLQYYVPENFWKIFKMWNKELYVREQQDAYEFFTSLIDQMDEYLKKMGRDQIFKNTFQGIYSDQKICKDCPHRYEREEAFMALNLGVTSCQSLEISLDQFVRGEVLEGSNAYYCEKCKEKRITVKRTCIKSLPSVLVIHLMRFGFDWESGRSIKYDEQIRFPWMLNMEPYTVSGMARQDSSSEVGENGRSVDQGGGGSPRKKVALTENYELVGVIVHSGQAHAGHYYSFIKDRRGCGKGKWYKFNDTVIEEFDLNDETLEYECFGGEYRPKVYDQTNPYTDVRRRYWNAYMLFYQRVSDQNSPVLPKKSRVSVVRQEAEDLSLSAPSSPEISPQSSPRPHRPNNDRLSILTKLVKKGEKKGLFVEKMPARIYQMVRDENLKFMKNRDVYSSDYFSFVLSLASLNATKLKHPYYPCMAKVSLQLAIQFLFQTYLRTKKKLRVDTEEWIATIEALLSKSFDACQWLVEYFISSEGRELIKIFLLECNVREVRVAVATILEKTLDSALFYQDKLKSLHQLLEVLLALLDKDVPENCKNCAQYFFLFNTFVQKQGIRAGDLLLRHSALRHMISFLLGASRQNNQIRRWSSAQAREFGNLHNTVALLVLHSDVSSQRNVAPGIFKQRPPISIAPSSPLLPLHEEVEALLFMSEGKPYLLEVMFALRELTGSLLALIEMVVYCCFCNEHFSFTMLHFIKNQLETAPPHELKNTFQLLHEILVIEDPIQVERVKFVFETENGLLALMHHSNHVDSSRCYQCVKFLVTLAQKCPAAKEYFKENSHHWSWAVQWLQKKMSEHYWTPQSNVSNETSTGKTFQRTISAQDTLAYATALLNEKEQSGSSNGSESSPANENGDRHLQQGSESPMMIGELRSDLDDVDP
# Method in brief: as §1
# [4] = target: T3, USP25 (UniProt Q9UHP3)
# T3 sequence (whole entry): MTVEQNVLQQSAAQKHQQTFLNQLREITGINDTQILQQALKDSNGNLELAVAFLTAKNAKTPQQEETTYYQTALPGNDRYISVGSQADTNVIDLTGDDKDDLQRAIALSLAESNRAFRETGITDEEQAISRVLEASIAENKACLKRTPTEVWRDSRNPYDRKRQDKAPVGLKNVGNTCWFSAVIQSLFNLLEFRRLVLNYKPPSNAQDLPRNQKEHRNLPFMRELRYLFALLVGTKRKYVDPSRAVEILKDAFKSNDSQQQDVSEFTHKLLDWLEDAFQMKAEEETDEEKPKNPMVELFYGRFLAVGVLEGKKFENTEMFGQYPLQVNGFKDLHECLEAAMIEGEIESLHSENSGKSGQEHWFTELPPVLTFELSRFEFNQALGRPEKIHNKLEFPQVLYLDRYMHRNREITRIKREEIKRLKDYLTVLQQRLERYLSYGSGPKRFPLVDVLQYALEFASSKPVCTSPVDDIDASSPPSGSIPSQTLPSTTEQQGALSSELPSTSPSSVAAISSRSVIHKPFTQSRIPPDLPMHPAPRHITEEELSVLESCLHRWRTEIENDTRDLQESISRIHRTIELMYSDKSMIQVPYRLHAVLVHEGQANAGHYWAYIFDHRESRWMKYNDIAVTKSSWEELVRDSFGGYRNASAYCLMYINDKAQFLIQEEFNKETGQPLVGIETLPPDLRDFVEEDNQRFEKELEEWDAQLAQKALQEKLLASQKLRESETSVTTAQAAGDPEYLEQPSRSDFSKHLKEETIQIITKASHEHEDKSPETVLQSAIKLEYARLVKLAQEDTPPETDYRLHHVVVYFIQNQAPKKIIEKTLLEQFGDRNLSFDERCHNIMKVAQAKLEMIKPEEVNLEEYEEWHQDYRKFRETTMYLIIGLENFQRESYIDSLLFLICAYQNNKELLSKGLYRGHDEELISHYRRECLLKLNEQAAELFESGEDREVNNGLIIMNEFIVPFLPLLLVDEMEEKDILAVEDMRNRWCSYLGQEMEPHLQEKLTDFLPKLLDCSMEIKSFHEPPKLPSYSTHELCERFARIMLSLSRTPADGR
# Method in brief: as §1
# [5] = target: T4, USP28 (UniProt Q96RU2)
# T4 sequence (whole entry): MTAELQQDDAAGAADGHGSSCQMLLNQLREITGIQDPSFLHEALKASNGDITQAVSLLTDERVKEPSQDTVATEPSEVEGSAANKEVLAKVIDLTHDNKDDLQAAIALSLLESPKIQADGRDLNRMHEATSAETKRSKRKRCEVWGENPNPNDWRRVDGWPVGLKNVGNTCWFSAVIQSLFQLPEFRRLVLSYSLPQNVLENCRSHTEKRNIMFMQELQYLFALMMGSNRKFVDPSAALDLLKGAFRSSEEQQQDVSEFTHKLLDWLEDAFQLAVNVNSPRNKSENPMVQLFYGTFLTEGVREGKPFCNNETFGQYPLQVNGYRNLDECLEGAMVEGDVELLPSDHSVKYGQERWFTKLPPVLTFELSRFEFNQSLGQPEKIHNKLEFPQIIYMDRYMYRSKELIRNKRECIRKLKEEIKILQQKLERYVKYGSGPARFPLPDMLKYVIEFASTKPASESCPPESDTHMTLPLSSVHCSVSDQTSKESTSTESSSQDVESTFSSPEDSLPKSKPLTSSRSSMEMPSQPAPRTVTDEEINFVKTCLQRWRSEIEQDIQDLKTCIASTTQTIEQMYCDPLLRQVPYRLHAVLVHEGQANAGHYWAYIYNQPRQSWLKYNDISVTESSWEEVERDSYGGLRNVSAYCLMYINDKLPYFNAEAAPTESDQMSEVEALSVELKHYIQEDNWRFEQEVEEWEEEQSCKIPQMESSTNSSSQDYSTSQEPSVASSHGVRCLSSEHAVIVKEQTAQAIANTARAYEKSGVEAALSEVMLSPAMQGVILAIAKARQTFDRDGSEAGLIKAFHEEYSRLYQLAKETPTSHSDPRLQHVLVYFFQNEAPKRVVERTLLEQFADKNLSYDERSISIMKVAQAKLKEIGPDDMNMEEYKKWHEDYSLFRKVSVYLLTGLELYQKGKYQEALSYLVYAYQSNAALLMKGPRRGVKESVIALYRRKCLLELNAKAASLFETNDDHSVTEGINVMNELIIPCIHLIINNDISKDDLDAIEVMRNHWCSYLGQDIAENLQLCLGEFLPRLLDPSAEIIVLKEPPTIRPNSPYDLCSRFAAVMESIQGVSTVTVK
# Method in brief: as §1
smiles,measurement,setting,value
CC(=O)Nc1ccc(NC(=O)CCl)cc1,log2 ratio of Biotin-Ahx-Ub-VS probe labelling,[1],-0.179
same,log2 ratio of Biotin-Ahx-Ub-VS probe labelling,[2],-0.0522
same,log2 ratio of Biotin-Ahx-Ub-VS probe labelling,[3],-0.314
same,log2 ratio of Biotin-Ahx-Ub-VS probe labelling,[4],-1.33 (active)
same,log2 ratio of Biotin-Ahx-Ub-VS probe labelling,[5],-0.938
